Experiment [1] deals with XIP peptide (Xip251-270) binding. Briefly: XIP fragment 251-270 binding compounds – biochemical, small-molecule microarray, fluorescence 635/667 nm, 0.1 µg/mL protein, primary screen (AID 1182). The settings on record: fluorescent protein binding, 635 nm, higher = more signal, called active from +8 up or from −8 down.
Experiment [2] has as its system XIP peptide (Xip251-270). Briefly: compounds binding XIP fragment 251-270 – biochemical, small-molecule microarray, fluorescence 635/667 nm, 0.5 µg/mL protein, primary screen (AID 1183). The settings on record: fluorescence 635 nm, higher = more signal.
Experiment [3] can be described thus: blood-stage malaria parasite viability loss – strain 3D7, DAPI fluorescence, 100 nL, primary screen (AID 1184).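 Further: parasites grown inside human red blood cells in medium with human serum.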 The settings on record: P. falciparum 3D7 growth, 3 d, higher = more signal.
In experiment [4] the target is Homeobox protein Hox-A13 (Mus musculus) (UniProt Q62424). The experiment is described as follows: disruptors of Hoxa13 oligonucleotide interaction – biochemical, fluorescence polarization, labeled oligonucleotide, primary screen (AID 1185). The settings on record: Hoxa13:DNA binding, 15 min, higher = more signal, called active from +8 up or from −8 down. In general terms: Fluorescence polarisation rises when a labelled molecule tumbles more slowly, as on binding a larger partner.
Chain of Homeobox protein Hox-A13 (Mus musculus) (Q62424 whole entry, looked up): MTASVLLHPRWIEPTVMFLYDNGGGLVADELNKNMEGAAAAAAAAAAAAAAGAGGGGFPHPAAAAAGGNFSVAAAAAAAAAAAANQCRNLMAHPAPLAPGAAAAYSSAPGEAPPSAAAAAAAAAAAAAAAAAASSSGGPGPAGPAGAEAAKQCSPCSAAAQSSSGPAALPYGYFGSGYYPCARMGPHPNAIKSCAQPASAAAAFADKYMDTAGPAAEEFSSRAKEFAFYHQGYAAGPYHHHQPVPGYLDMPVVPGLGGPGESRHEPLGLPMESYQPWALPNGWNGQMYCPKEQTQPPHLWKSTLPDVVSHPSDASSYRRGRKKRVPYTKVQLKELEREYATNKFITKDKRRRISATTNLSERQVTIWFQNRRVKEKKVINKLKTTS

Experiment [5] in a line: blockers of DNA damage checkpoint Chk1 activation – imaging, HeLa, hydroxyurea, phospho-Chk1 antibody, percent positive cells, primary screen (AID 1186). The following applies: hydroxyurea-induced phospho-Chk1 immunofluorescence imaging, higher = more signal.
A short description of experiment [6]: blockers of DNA damage checkpoint Chk1 activation – imaging, HeLa, hydroxyurea, phospho-Chk1 nuclear intensity, primary screen (AID 1187). The following applies: hydroxyurea-induced phospho-Chk1 immunofluorescence imaging, higher = more signal.

Activity calls are given as the source filed them. Unless noted, how the calls were made is not given here.

In the case of `COC(=O)[C@@]1(Cc2ccc(F)cc2)[C@H]2c3cc(C(=O)N(C)C)n(CC4CC4)c3C[C@H]2CN1C(=O)c1ccccc1`, the figures for the composite z-score in experiment [1] and in experiment [2] were 0.308 (inactive) and 0.524, respectively. The z-score in experiment [3] is -1.33; in experiment [4], -2.84 (inactive); in experiment [5] it was -1.45 (inactive); in experiment [6], -1.76 (inactive).
For `COc1ccc(CCN2C(=O)[C@@]3(c4ccc([N+](=O)[O-])cc4)CC(=O)N(C4CCCCC4)[C@@H]3c3ccc(CO)cc32)cc1`, the composite z-score in experiment [1] is 1.23 (inactive); in experiment [2], 0.311. Besides, the z-score in experiment [3] is 0.706; in experiment [4] it was -0.544 (inactive); in experiment [5], 0.135 (inactive); in experiment [6] it was -0.0588 (inactive).
`CC(C)C[C@@H]1NC(=O)[C@H]2C[C@@H](C(=O)NCCCCCCN(C)C)[C@@H](c3ccc(O)cc3)N2C1=O`: the values for the composite z-score in experiment [1] and in experiment [2] were 1.2 (inactive) and 0.876, respectively. In addition, the z-score in experiment [3] was 1.26; in experiment [4] it was -1.57 (inactive); in experiment [5] it was 0.731 (inactive); in experiment [6], 0.387 (inactive).
Turning to `CCN(CC)c1ccc(N2CC=CC34O[C@@H]5/C=C\CCCOC(=O)C5[C@H]3C(=O)N(CCO)[C@@H]4C2=O)cc1` (stereo partly specified), the results for the composite z-score in experiment [1] and in experiment [2] were 0.482 (inactive) and 0.643, respectively. For the same compound, the z-score was -1.52 in experiment [3], -5.79 (inactive) in experiment [4], 0.225 (inactive) in experiment [5] and 0.161 (inactive) in experiment [6].
With `C=CCC(OC(C)=O)[C@@H]1[C@@H](N(Cc2cccc3ccccc23)C(=O)c2ccc(-c3ccccc3)cc2)c2cc(OCCCO)ccc2N1C(=O)Cc1ccc(OC)cc1` (stereo partly specified), the results for the composite z-score in experiment [1] and in experiment [2] were -0.162 (inactive) and 0.637, respectively. Further, the z-score is -1.17 in experiment [3], -1.15 (inactive) in experiment [4], -0.302 (inactive) in experiment [5] and -0.0837 (inactive) in experiment [6].
For the compound `CCCCN1CC=CC23O[C@@H]4/C=C\CCC(C)OC(=O)C4[C@H]2C(=O)N(CCCCCO)[C@@H]3C1=O` (stereo partly specified), the values for the composite z-score in experiment [1] and in experiment [2] were -0.725 (inactive) and 0.552, respectively. The z-score in experiment [3] was -0.232; in experiment [4] it was -4.53 (inactive); in experiment [5], -0.795 (inactive); in experiment [6], -0.518 (inactive).
As to `COCCOC(=O)N1C(=O)[C@@]2(c3cc(C#CC4=CCCCC4)ccc31)[C@H](C(=O)Nc1nc3ccccc3s1)[C@H]1C(=O)O[C@H](c3ccccc3)[C@H](c3ccccc3)N1[C@@H]2c1ccccc1OCCO`, the composite z-score in experiment [1] is 0.494 (inactive); in experiment [2], 0.698. Further, the z-score was -2.04 in experiment [3], 1.67 (inactive) in experiment [4], -0.169 (inactive) in experiment [5] and -0.114 (inactive) in experiment [6].
For the compound `C=CCN(Cc1ccccc1)C(=O)C(c1cccs1)N(CCOCCO)C(=O)/C=C\C(=O)O` (stereo unspecified), the composite z-score in experiment [1] was -0.467 (inactive); in experiment [2], -0.573. Moreover, the z-score in experiment [3] is -0.205; in experiment [4], -1.25 (inactive); in experiment [5], -1.41 (inactive); in experiment [6], -0.806 (inactive).
Consider `O=C1OCCC=C[C@H]2OC34C=CCN(CCN5CCOCC5)C(=O)[C@H]3N(CCCCCCO)C(=O)[C@@H]4C12` (stereo partly specified), for which the composite z-score is 0.995 (inactive) in experiment [1] and 0.091 in experiment [2]. The z-score in experiment [3] is -0.0217; in experiment [4] it was -5.15 (inactive); in experiment [5], -0.334 (inactive); in experiment [6], -0.109 (inactive).
On to `CN(C)CCCCCCNC(=O)[C@@H]1C[C@@H]2C(=O)N[C@@H](CCCCN)C(=O)N2[C@@H]1c1cccc(OCCO)c1`, for which the composite z-score in experiment [1] was 3.64 (inactive); in experiment [2] it was 0.944. In addition, the z-score was 0.0037 in experiment [3], -1.47 (inactive) in experiment [4], -1.14 (inactive) in experiment [5] and -0.785 (inactive) in experiment [6].
For the compound `CN1C(=O)[C@]2(Cc3ccccc3)N=C(c3ccc(OCCCO)cc3)O[C@@H]2c2ccccc21`, the composite z-score in experiment [1] was 0.97 (inactive); in experiment [2], 0.818. Further, the z-score is -2.3 in experiment [3], -4.54 (inactive) in experiment [4], -0.276 (inactive) in experiment [5] and 0.0593 (inactive) in experiment [6].
On to `COC(=O)[C@@]1(Cc2ccc(F)cc2)[C@H]2c3cc(C(=O)N4CCCC4)n(Cc4cc(C)n(C)n4)c3C[C@H]2CN1C(=O)c1ccccc1`, for which the results for the composite z-score in experiment [1] and in experiment [2] were 1.55 (inactive) and 0.759, respectively. Also, the z-score was -1.58 in experiment [3], -3.99 (inactive) in experiment [4], 0.611 (inactive) in experiment [5] and 0.53 (inactive) in experiment [6].
In the case of `O=C(c1ccccc1)N1Cc2ccccc2[C@@H]2OC(c3ccc(OCCCO)cc3)=N[C@]2(Cc2ccccc2)C1=O`, the composite z-score is 1.67 (inactive) in experiment [1] and 0.576 in experiment [2]. Besides, the z-score in experiment [3] was -2.2; in experiment [4], 1.01 (inactive); in experiment [5], 0.103 (inactive); in experiment [6], -0.3 (inactive).
For the compound `C=CCN1C(=O)[C@]2(O[C@H](CCO)[C@@H]([Si](C)(C)c3ccc(OC)cc3)[C@@H]2C)c2cc(N3CCCCC3=O)ccc21`, the composite z-score in experiment [1] was 0.238 (inactive); in experiment [2], 0.732. Also, the z-score is -2.66 in experiment [3], -6.28 (inactive) in experiment [4], -0.147 (inactive) in experiment [5] and -0.56 (inactive) in experiment [6].
For `CC(C)(C)OC(=O)CC[C@]1(C(=O)O)N=C(c2ccc(OCCCO)cc2)O[C@H]1c1ccccc1N=[N+]=[N-]`, the composite z-score in experiment [1] is 1.25 (inactive); in experiment [2], 0.907. Also, the z-score was -0.164 in experiment [3], -5.39 (inactive) in experiment [4], 0.0751 (inactive) in experiment [5] and -0.136 (inactive) in experiment [6].
For `C=CCNC(=O)[C@@H]1[C@H]2C(=O)O[C@H](c3ccccc3)[C@H](c3ccccc3)N2[C@H](c2ccc(OCCO)cc2)[C@@]12C(=O)Nc1ccc(C#Cc3ccc(OC)cc3)cc12`, the composite z-score in experiment [1] was 1.37 (inactive); in experiment [2], 0.792. Besides, the z-score is -2.28 in experiment [3], -1.61 (inactive) in experiment [4], 0.166 (inactive) in experiment [5] and 0.143 (inactive) in experiment [6].
